# Screens: PubChem, National Center for Advancing Translational Sciences (NCATS)
# Compounds with a hit are over-represented: about 2.9% of the library has one in this group of screens.
# ATXN2 expr inh – Primary qHTS for Inhibitors of ATXN expression. 0.72% of 360,000 active. HEK-293 ATXN2-luciferase reporter, luminescence, 24 h. Potency, µM (top dose mostly 57 µM), hits mostly inhibitors; further: nearly all actives have a fitted effect of over 55% in size
#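 ATXN2-luciferase reporter cells (luciferase flanked by upstream and downstream ATXN2 gene portions) were treated 24 h at 37 °C with compounds at up to 57 uM. SteadyGlo luminescence gave expression; GF-AFC fluorescence gave viability.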
# Nrf2 block – Nrf2 qHTS screen for inhibitors. Potency, µM (highest dose often 46 µM), most hits filed as inhibitors. 2.1% of 360,000 active. A549 ARE-Fluc reporter, luciferase luminescence, 18-24 h. AID 504444, 2011; further: nearly all actives have a fitted effect of over 60% in size
#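 Cells were seeded and rested 2 h, then exposed to compounds for 18-24 h. CellTiter-Fluor was read first as a viability measure. BugLite was added 15 min before the final luminescent read of ARE-luciferase activity in A549 cells.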
# A549 viability – Nrf2 qHTS screen for inhibitors: counterscreen for cytotoxicity; A549 ARE-Fluc cells, CellTiter-Fluor viability, 18-24 h; Potency, µM (titrated, usually from 46 µM), hits mostly inhibitors; 0.16% of 390,000 active
#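 A549 ARE-Fluc cells in 5% FBS OPTI-MEM, 5000 cells/well, rested 2 h then exposed to compounds in concentration-response for 18-24 h at 37 °C. Viability by CellTiter-Fluor fluorescence (Ex 405/Em 525) after 30 min; luciferase luminescence (BugLite, 15 min, RT) read afterwards.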
# ATXN viability – Viability Counterscreen for Primary qHTS for Inhibitors of ATXN expression; 0.49% of 400,000 active; AID 651635, 2014; S2 cells (HEK-293 line with an ATXN2-luciferase reporter) viability, CellTiter-Fluor protease fluorescence, 24 h; Potency, µM (top dose mostly 56.7 µM), usual class: cytotoxic; further: nearly all actives have a fitted effect of over 40% in size
# Nrf2 ARE act – qHTS of Nrf2 Activators; Potency, µM (top dose mostly 46.1 µM), usual class: activators; 0.31% of 410,000 active; AID 624171, 2012; AREc32 ARE-luciferase reporter (MCF7-derived line), luminescence, 24 h; further: nearly all actives have a fitted effect of over 65% in size
#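 Reporter line AREc32 (ARE-Fluc), seeded overnight in OPTI-MEM with 5% FBS; compound pin-transferred, 24 hr at 37 deg C, 5% CO2; luminescent read-out.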
# Hits are given with their value; - = inactive; ? = inconclusive; . = not tested or not shown; ! = not active in a repeat; [ ] = remark or other dose. The call rests on the fitted dose curve; in most records, active means well fitted curve in the direction sought with a large enough effect; inconclusive means small, poorly fitted or top-dose-only effect, or another doubt; inactive means no such curve, though single readings can be large; an effect the other way counts as inactive or inconclusive.
SMILES,ATXN2 expr inh,Nrf2 block,A549 viability,ATXN viability,Nrf2 ARE act
COc1ccc(NC(=O)CSc2nc3sc(C)cc3c(=O)n2C)cc1,-,-,-,-,-
COCCn1c(=NC(=O)c2ccc3c(c2)OCCO3)sc2cc(S(N)(=O)=O)ccc21,.,13µM,-,-,-
CCOC(=O)c1c(C)oc2cc(Cl)c(O)c(CN(C)C)c12,-,-,-,-,-
Cc1ccc(CNC(=O)CSCc2nc(-c3ccc(Cl)cc3)oc2C)cc1,.,21µM,-,.,-
CCCCCCCN(C(=O)CCl)c1cccc(C)c1,25µM,-,-,.,-
O=c1cc2oc3cc(O)c(O)cc3c(-c3ccccc3[N+](=O)[O-])c-2cc1O,.,3.3µM,5.2µM,16µM,-
O=C(CCc1ccccc1)c1ccc2c(c1)OCCCO2,-,?,-,-,-
O=C(O)Cn1nc(N2CCN(c3ccccc3)CC2)ccc1=O,-,-,-,-,-
O=C(NCc1ccc(F)cc1)c1ccc2c(c1)nnn2C1CCCC1,-,?,-,-,-
COC(=O)N/N=C/c1cccc([N+](=O)[O-])c1,-,-,-,?,-
CCn1c2c(c(=N)c3ccccc31)CCC2,-,13µM,-,-,-
CCN(c1ccccc1)S(=O)(=O)c1ccc(C(=O)Nc2nnc(COC)o2)cc1,?,23µM,-,-,-
CCOC(=O)c1cn(-c2c(Cl)cccc2Cl)c2cc(Cl)c([N+](=O)[O-])cc2c1=O,.,-,-,?,11.2µM
CCOC(=O)C(C(=O)OCC)C(Nc1cccc(Br)c1)c1ccccc1 (configuration not stated),-,18µM,?,?,?
CCOC(=O)C(C)N1C(=O)S/C(=C/c2ccc3c(c2)n(C)c(=O)n3C)C1=O (configuration not stated),.,21µM,-,-,?
O=C1Cc2cc(S(=O)(=O)N3CCN(c4ccc(C(F)(F)F)cc4)CC3)ccc2N1,.,?,-,.,.
Cc1cccc(COC[C@H](CC(C)C)N2CCN(C(=O)c3ccc(C(F)(F)F)cc3)CCC2=O)c1,?,.,.,.,-
Oc1c(Br)cc(Br)c2cccnc12,22µM!,?,-,?,-
CCOC(=O)N1CCN(C(=O)c2ccc3nc(SCc4ccc(F)cc4)n(C)c3c2)CC1,-,16.4µM,-,-,-
COc1cc(/C=C(\C#N)c2nc3ccccc3s2)cc([N+](=O)[O-])c1O,-[11.3 µM],?,21µM,-,-
Cc1ccc(S(=O)(=O)CC(CN2CCOCC2)N2CCOCC2)cc1 (configuration not stated),-[11.3 µM],-,-,-,-
Cc1cc([N+](=O)[O-])ccc1NCc1ccc2ccccc2c1,-,-,-,-,-
Nc1cc(-c2ccccc2)nn1S(=O)(=O)c1ccc(F)cc1,-,18µM,-,-,-
O=C(N/N=C/C(Cl)=C\c1ccccc1)c1cccs1,-,?,-,-,11µM
Cc1cnc(NC(=O)Nc2cc(Br)c(C)cc2OC[C@@H]2CNCCO2)cn1,1.2µM,.,.,.,.
SMILES,ATXN2 expr inh,Nrf2 block,A549 viability,ATXN viability,Nrf2 ARE act
COc1ccc(-c2cc3nc[nH]c(=O)c3s2)cc1,-,-,-,-,-
Oc1ccccc1C1NN=C(c2ccccc2)S1 (configuration not stated),-,?,-,-,7.08µM
O=C(Nc1cccc(OCC(=O)N2CCOCC2)c1)c1cccc([N+](=O)[O-])c1,.,-,-,-,-
CSc1nnc(CNC(=O)c2cccc3ccccc23)n1-c1ccccc1C,.,.,.,-,.
COc1ccccc1CN1CCOc2ccc(CN3CCCCC3CO)cc2C1 (configuration not stated),.,.,.,-,.
O=C(CCNc1cc(Cl)cc(Cl)c1)c1cccs1,-,-,-,-,6.31µM
COc1ccc(NC(=O)c2cc3n(n2)C(C(F)(F)F)CC(c2ccc4c(c2)OCO4)N3)cc1OC (configuration not stated),-,23µM,-,-,-
CC[C@]12c3[nH]c4ccc(Cl)cc4c3CCN1C(=O)[C@@H](CC(=O)NCCN1CCOCC1)C[C@@H]2C(=O)N1CCN(C(=O)c2ccco2)CC1,-,-,-,-,-
COc1ccc2nc(-c3ccc(N(C)C)cc3)sc2c1,.,0.33µM,?,.,.
O=C(O)COc1cccc(NC(=O)c2ccccc2)c1,-,-,-,-,-
CCN(c1ccccc1)S(=O)(=O)c1ccc(C(=O)Nc2nnc(CSC)o2)cc1,.,12µM,?,?,-
COc1cc(C=c2c3ccccc3n3c2cc(-c2ccccc2)[n+]3C)cc(OC)c1OC,?,16µM,?,?,-
O=[N+]([O-])c1ccc(S(=O)Cc2ccccc2)c([N+](=O)[O-])c1 (configuration not stated),?,?,?,21µM,?
CC1=CC(C)(C)N(C(=O)CSc2nnc(C)s2)c2ccc(C)cc21,-,?,-,-,-
COc1ccc(C2C(=O)N(C3CCCCCC3)CC(=O)N2Cc2ccccc2)cc1 (configuration not stated),.,.,-,.,-
COc1ccc2c(C=O)c[nH]c2c1,-,-,-,-,-
Cc1nc(NCc2ccco2)c2c(C)c(C)sc2n1,11µM,.,?,?,-
COc1ccc(N2CCN(c3ccc(-c4nc(-c5ccccc5)no4)cc3[N+](=O)[O-])CC2)cc1,-,-,-,-,-
C=C1Nc2ccccc2C(=O)N1c1ccc(C(=O)N2CCN(C(=O)c3ccco3)CC2)cc1,.,-,-,.,.
CCC(=O)NCCCCCCNC(=O)CC,-,-,-,-,-
CCOc1ccc(S(=O)(=O)Nc2ccc(F)cc2)c(C)c1C,-,18.4µM,-,?,-
CC1=C(C(=O)Nc2ccc(Cl)cc2)C(c2ccccc2C)n2ncc(C(=O)Nc3ccc(C)cc3)c2N1 (configuration not stated),-,-,-,-,-
COc1cc(C=C2CN(C)C(=O)C2=O)ccc1O,.,.,.,28µM,-
Cn1c(=O)c2nc(NCc3ccccc3)sc2n(C)c1=O,-,?,-,-,2.5µM
Cc1nc(NCc2ccccn2)c2ccccc2n1,-,6.5µM,-,-,-
COC(=O)c1c(OCc2cccnc2)cc(=O)n2c1CCN(C(=O)c1cccc(N(C)C)c1)CC2,.,.,.,-,.
COc1ccc(CCNC(=O)CSc2ncc(C(=O)Nc3ccccc3)c(=O)n2C)cc1,-,?,-,-,-
COc1ccc(N2N=NN(C(C)C)C2=C(Cl)c2nnnn2-c2ccc(OC)cc2)cc1,-,-,-,-,16µM
CCCCCCCCCCOC(=O)Cn1c(COc2ccccc2C)[n+](C)c2ccccc21,22µM,?,?,?,-
